TDP1 cell CPT – growth inhibition of DT40 Tdp1-/-;hTDP1 cells with camptothecin (screen for TDP1 inhibitors); chicken DT40 Tdp1-/-;hTDP1 cells + 20 nM CPT, ATP luminescence, 48 h; actives 12% (n = 420,000); Potency, µM (highest dose often 46.2 µM), without a hit: at the highest dose activity change, negative = growth inhibition, hits mostly inhibitors; note: nearly all actives have a fitted effect of over 55% in size
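Chicken DT40 Tdp1-/- cells complemented with human TDP1, 400 cells/well, exposed to compounds plus 20 nM camptothecin for at least 48 h at 37 C; viability read as ATP content by CellTiter-Glo luminescence.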
KB-V1 cytotox – kills drug-selected multidrug resistant KB-V1 cells. KB-V1 MDR cells viability, CellTiter-Glo, 72 h. Potency, µM (top dose mostly 46.1 µM), usual class: cytotoxic. actives 3.4% (n = 400,000). AID 1347076; note: nearly all actives have a fitted effect of over 60% in size
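Following 72 h at 37 degrees C with compound, KB-V1 cell viability was read by CellTiter-Glo luminescence, medium being phenol-red-free DMEM plus 10% FBS; concentration-response parameters came from normalized, curve-fitted qHTS data.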
HT1080 IDH1KD tx – kills HT-1080 cells with IDH1 knockdown; HT-1080 IDH1 knockdown viability, ATP luminescence, 48 h; Potency, µM (titrated, usually from 46.1 µM), for inactives: at the top dose activity, negative = toxicity, usual class: cytotoxic; actives 2% (n = 360,000);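 note: 0% = DMSO wells and -100% = cell-free medium wells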
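Viability of IDH1-knockdown HT-1080 fibrosarcoma cells was assessed by CellTiter-Glo after 48 h at 37 °C with titrated compound; concentration-effect curves were classified by fit quality and response size.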
KB-3-1 cytotox – KB-3-1 parental cell cytotoxicity; KB-3-1 viability, CellTiter-Glo ATP luminescence, 72 h; Potency, µM (titrated, usually from 46.1 µM), usual class: cytotoxic; actives 1.4% (n = 400,000); note: nearly all actives have a fitted effect of over 60% in size
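Parental KB-3-1 adenocarcinoma cells in phenol-red-free DMEM with 10% FBS were pin-treated with compounds at several concentrations, incubated 72 h at 37 °C, and viability read by CellTiter-Glo luminescence; concentration-effect curves were fitted after normalization.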
HT1080NT lethal – kills 2HG-producing HT-1080-NT fibrosarcoma cells; HT-1080-NT fibrosarcoma viability, CellTiter-Glo ATP luminescence, 48 h; Potency, µM (titrated, usually from 46.1 µM), for the others: at the highest dose activity, negative = less viability, most hits filed as cytotoxic; AID 686970; actives 1.6% (n = 360,000);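 note: NT is the 2HG producing partner of a matched IDH1 knockdown line; 0% = DMSO-treated cells and -100% = media-only wells without cells; nearly all actives have a fitted effect of over 55% in size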
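HT-1080-NT fibrosarcoma cells (2HG-overproducing), 750 cells/well in RPMI with 5% FBS, dosed after 2 h and incubated 48 h at 37C. CellTiter-Glo luminescence normalized to DMSO and no-cell wells; concentration-response curves fitted and classed.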
DT40 TDP1 no CPT – qHTS for Inhibitors of human tyrosyl-DNA phosphodiesterase 1 (TDP1): qHTS in cells in absence of CPT. DT40 Tdp1-/- hTDP1 cells, no CPT, ATP luminescence, 48 h. Potency, µM (highest dose often 46.2 µM), without a hit: at the highest dose activity change, negative = growth inhibition, most hits filed as inhibitors. actives 15% (n = 420,000). AID 686978, 2013; note: nearly all actives have a fitted effect of over 55% in size
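Growth of hTDP1-complemented DT40 Tdp1-knockout cells is measured by ATP luminescence after at least 48 hr compound exposure at 37 °C, with DMSO substituting for the 20 nM CPT used in the parallel screen.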
Active calls of the source: *; i = inactive; u = inconclusive; x = no result shown; [ ] = dose if it differs, or a comment. Only some compounds are listed: those with a hit (about 19% of all), similar ones and a draw of the others. Calls come from the whole dose curve; as a rule, active = well fitted curve in the direction sought with a large enough effect; inconclusive = small, poorly fitted or top-dose-only effect, or another doubt; inactive = no such curve, though single readings can be large; an effect the other way counts as inactive or inconclusive. Unless noted, % is set by controls: 0 for no effect and ±100 for the full control effect; potency is the fitted concentration of half-maximal effect.

SMILES	TDP1 cell CPT	KB-V1 cytotox	HT1080 IDH1KD tx	KB-3-1 cytotox	HT1080NT lethal	DT40 TDP1 no CPT
CN(C)C1=NC[C@H](Cc2ccccc2)N1CCCCc1ccccc1	u	i	-21%	u	-28%	21µM*
Cc1cccc(N2CCN(Cc3nnc(-c4ccc5c(c4)OCO5)o3)CC2)c1C	-4%	i	x	i	x	-3%
CC(=O)Nc1ccc(OCCCN2CCC(C(O)(c3ccccc3)c3ccccc3)CC2)cc1	u	i	u	i	-24%	u
CN1CCN(c2ccc(S(=O)(=O)N3CCCCC3)cc2NC(=O)COc2ccc([N+](=O)[O-])cc2)CC1	-1%	i	1%	i	-13%	-29%
O=C(c1coc(=O)c(Br)c1)N1CCCc2ccccc21	1.8µM*	i	0%	i	4%	2.6µM*
Cc1ccccc1C(C)(O)c1cnc(C)n1Cc1ccccc1 (configuration not stated)	21µM*	u	0%	u	-6%	12µM*
CC(=O)Nc1cc(-c2cccc(C(=O)N(C)C)c2)cn2c(-c3cccc(C(=O)N(C)C)c3)cnc12	u	i	-9%	i	-1%	u
CCOC(=O)c1cc(NC(=O)c2ccco2)ccc1N1CCOCC1	2%	i	-7%	i	-13%	-10%
O=C(c1ccc([N+](=O)[O-])cc1)N1CCN(C(=O)c2ccco2)CC1	-4%	i	0%	i	11%	-18%
O=c1[nH]c(Cc2ccc(F)cc2)nc2scc(-c3ccc(F)cc3)c12	13µM*	u	2%	u	10%	26µM*
O=C(Cc1c[nH]c2ccccc12)N/N=C/c1ccc(F)cc1	16µM*	i	-7%	i	-2%	21µM*
Cc1cccc(C)c1N(CC(=O)NCc1ccco1)C(=O)CNS(=O)(=O)c1ccc(F)cc1	-27%	i	12%	i	0%	u
COc1cc2c(cc1OC)C1=NC(=O)CN1C(SCc1ccccc1C)=N2	10µM*	u	0%	i	4%	10µM*
CCOC(=O)c1c(NC(=O)c2nn(CC)cc2Br)c(C#N)cn1-c1ccccc1	u	i	5%[9.24 µM]	i	3%	21µM*
O=C(CN1C2CCCC1CC(NC(=O)C1CCCCC1)C2)Nc1ccccc1C(F)(F)F (configuration not stated)	23µM*	u	u	i	-28%	15µM*
C[C@H]1CN([C@@H](C)CO)C(=O)c2cccc(NC(=O)Nc3ccc(C(F)(F)F)cc3)c2O[C@H]1CN(C)C	21µM*	i	-15%	u	-10%	u
COc1cccc(-c2ncc3ccccc3c2COC(=O)N(C)C)c1	18µM*	i	-3%	i	-3%	18µM*
CCOC(=O)C1=C(C)N(C)C(C)=C(C(=O)OCC)C1c1ccc(C(=O)OC)cc1	u	u	-20%	i	-4%	15µM*
COc1ccc2nc(/C=N/NC(=O)CCCCCNC(=O)OC(C)(C)C)ccc2c1	21µM*	i	-20%	i	-7%	18µM*
COc1ccccc1C(=O)NC(=S)Nc1ccc(Cc2ccncc2)cc1	u	i	-4%	u	-10%	18µM*
CNC(=O)C[C@H]1C(=O)N(c2ccc(OC)cc2)C[C@@H]1CSC	-1%	i	18%	i	11%	2%
CN(Cc1ccccc1)CC(O)COc1ccc(CNCCOc2cccnc2)cc1 (configuration not stated)	-11%	i	-18%	i	u	-12%
O=C(CSc1nc(O)cc(=O)[nH]1)N1c2ccccc2CCc2ccccc21	-5%	i	1%	u	-2%	-4%
COc1cccc(OC)c1OCCCOc1c(OC)cccc1OC	-13%	i	-1%	i	-3%	u
Cn1c2ccccc2c2cnn(CC(=O)NCCCN3CCN(c4ccccc4F)CC3)c(=O)c21	u	i	0%	i	-9%	15µM*
SMILES	TDP1 cell CPT	KB-V1 cytotox	HT1080 IDH1KD tx	KB-3-1 cytotox	HT1080NT lethal	DT40 TDP1 no CPT
CC(C)CC1C(=O)N(Cc2cn(Cc3ccco3)nn2)CCS(=O)(=O)N1Cc1ccc(-c2cccc(N(C)C)c2)cc1 (configuration not stated)	u	i	-12%	i	-3%	13µM*
O=[N+]([O-])c1cc(Br)c(O)c(C=Nc2ccc(N3CCOCC3)cc2)c1	-19%	i	-15%	i	-13%	u
Cc1ccc(Cn2ncc3c(N4CCCC4)ncnc32)cc1	u	i	-3%	i	-11%	u
COc1cc(/C=C/C(=O)O)ccc1OS(=O)(=O)c1c(C)cc(C)cc1C	-23%	i	-2%	i	-17%	1%
CC1CCc2nn(CC(=O)NCc3ccc(F)cc3)cc2C1 (configuration not stated)	u	i	-3%	i	1%	u
O=C(Nc1nccs1)c1csc([C@H]2C[C@H](O)[C@@H](CO)O2)n1	1%	i	8%	i	11%	2%
CC(=O)CCC(=O)NC1CCCc2c1cnn2-c1ccc(C(C)(C)C)cc1 (configuration not stated)	u	u	-9%	i	-10%	u
O=C(COc1ccccc1F)Nc1ccc2nc(SCC(=O)N3CCc4ccccc43)sc2c1	7.3µM*	i	x	i	x	5.2µM*
CCN(C1CCCCC1)S(=O)(=O)c1ccc(OC)c(C)c1	15µM*	i	-5%	i	1%	16µM*
CCOc1ccc(S(=O)(=O)N(CC(=O)Nc2ccc3c(c2)OCO3)c2ccccc2)cc1	-9%	i	x	i	x	-6%
O=C(NCCOc1ccccc1F)c1cc([N+](=O)[O-])ccc1N1CCOCC1	5.2µM*	i	8.2µM*	u	6.5µM*	3.7µM*
CC1CCC(C(C)C)C(OCC(O)CN2CCN(Cc3ccccc3)CC2)C1 (configuration not stated)	13µM*	u	u	u	23µM*	15µM*
CCn1c(-c2ccccc2F)nc2cc(C(=O)NCc3ccc(C)o3)cc(NC(C)=O)c21	-10%	x	x	x	x	2%
